A short description of assay [1]: reducers of endogenous Her2 protein level, primary screen, SKBR3 breast tumor cells, AlphaScreen, ATP viability (AID 461;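 active means Her2 level under about 52% in both replicate screens, with viability over 70% of control, limit read from the data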;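 on Her2 level: lower value means less Her2 protein in the cells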;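 on viability: percent of carrier control wells set as 100% viability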). Particulars: 18-24 h, measured here: SKBR3 viability, ATP luminescence, at 10 µM.
Assay [2] addresses Receptor tyrosine-protein kinase erbB-2 (Homo sapiens) (UniProt P04626). The description is as above. The note with it: 18-24 h, at 10 µM, stronger effect = lower value.
Assay [3] in a line: SK-BR-3 cell growth inhibitors, pilot screen, 24 h, human (AID 572;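 active means viability at or below 10% of carrier control in both of two separate runs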;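 further: compound exposure lasted between 18 and 24 h rather than exactly 24 h; 100% = carrier-treated control wells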). Particulars: SK-BR-3 viability, CellTiter-Glo luminescence, at 10 µM, stronger effect = lower value.
Assay [4] in a line: HUVEC growth inhibition – cell-based, human, primary screen (AID 575;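 active means viability at or below 30% in both replicate assays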;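 further: 100% = median of untreated cell wells with 0.1% DMSO on each plate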). Particulars: HUVEC proliferation, CellTiter-Glo luminescence, 72 h; at 10 µM; stronger effect = lower value.
The nature of assay [5]: growth inhibitors of H69AR lung tumor, primary screen, human, duplicate replicates (AID 580;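 active means viability at or under a set limit in both replicates, limit being median viability minus 3 SD, cut at about 48% in these data, passing the limit was not always enough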;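 further: 100% = mean luminescence of untreated wells and 0% = no signal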). The note with it: H69AR lung tumor cells viability, ATP luminescence, 72 h; at 10 µM; stronger effect = lower value.
Assay [6] can be described thus: reversal of MRP1-mediated doxorubicin resistance, pilot screen, H69AR cells, doxorubicin co-treatment (AID 601;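 active means viability loss from added drug above about 55%, and viability with drug at most 40%, in both replicates, limit read from the data, passing the limit was not always enough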). The note with it: CellTiter-Glo, 72 h, at 10 µM; for differential viability (reversal): stronger effect = higher value.
Assay [7] is described as follows: 384-well plate pilot, post-Golgi transport modulator project, inhibition of yeast transport mutant growth (AID 636; in the data active means inhibition above about 31%). Particulars: absorbance 615 nm, about 18 h, stronger effect = higher value.
A short description of assay [8]: growth suppression of yeast trafficking mutant, preliminary HTS, modulators of trafficking downstream of Golgi apparatus project, 1536-format plate, OD 615 nm (AID 637; in the data active means inhibition above about 30%). The note with it: yeast transport mutant growth, absorbance 615 nm, 18 h; stronger effect = higher value.
Assay [9] in a line: OD615 S. cerevisiae growth inhibition, permissive medium, pilot counter-assay, permissive growth control for S. cerevisiae lifespan shortening project (AID 705;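 active means growth inhibition above 25% in both replicates, a cutoff set 3 SD above the mean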). The note with it: OD615, 24 h, at 10 µM, stronger effect = higher value.
Assay [10] in a line: Restrictive medium S. cerevisiae growth inhibition, OD615, pilot screen of yeast lifespan reduction project, restrictive growth control (AID 706;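 active means growth inhibition above a set limit, 3 SD over mean compound inhibition, in both replicates, cut at about 43% in these data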;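 further: modified DeaD lifespan yeast strain shifted to restrictive glucose medium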). Particulars: OD615, 48 h, at 10 µM, stronger effect = higher value.
Assay [11] is described as follows: viability gain of MRP-1-high H69AR cells under doxorubicin, pilot screen, MRP-1 activator project, CellTiter-Glo, duplicate (AID 807;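 active means viability increase at or above a cutoff of the median across tested compounds plus 3 SD, cut at about 8.5% in these data, passing the limit was not always enough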;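 further: compound pretreatment 18-22 h then 72 h combined with doxorubicin; 0% = doxorubicin alone and 100% = vehicle without doxorubicin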). The note with it: H69AR viability with doxorubicin, CellTiter-Glo luminescence; at 10 µM; stronger effect = higher value.
Assay [12] can be described thus: growth suppression of PTEN-deleted HCT116, pilot screen, cell-based, HCT116 clonal line, CellTiter-Glo (AID 824;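 active means viability at or below 27.92% in each of two runs, the all-compound median minus 4 SD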;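 further: 0% = 20 µM Hyamine control and 100% = vehicle cell control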). The note with it: 60 h, at 10 µM, stronger effect = lower value.
Assay [13] is described as follows: inhibitors of the yeast RAM network, pilot screen, dse1pr::URA3 reporter, 5-FOA selection (AID 869;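 active means inhibition over a set limit, the all-compound mean plus 3 SD, in both replicate runs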;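 further: 0% = DMSO wells with no growth and 100% = 10 µM 1-NA-PP1 with full growth; RAM network block rescues cells from 5-FOA so hits raise OD615 growth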). Particulars: S. cerevisiae dse1pr::URA3 5-FOA growth, OD615, 2 d; at 10 µM; stronger effect = higher value; strain carries analog-sensitive mutant Cbk1 kinase.
The nature of assay [14]: RAM signaling pathway blockade in yeast – S. cerevisiae, Pdr1DBD-CYC8 efflux-inhibited sensitized strain, primary screen (AID 1298).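 Further: 0% = DMSO untreated cells without growth and 100% = 10 µM 1-NA-PP1 full growth; higher means more yeast growth rescued from 5-FOA killing.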 The note with it: S. cerevisiae cbk1-as DSE1-URA3 strain, 5-FOA growth OD615, 2 d; at 50 µM; stronger effect = higher value.
The nature of assay [15]: growth suppression of beta-catenin knockout HCT116, pilot screen, human colon tumor cells (AID 823;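 active means cell viability at or below a set limit in both duplicate runs, the limit being the all-compound median minus 4 SD, cut at about 23% in these data, passing the limit was not always enough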;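 further: 0% = wells killed by 20 µM Hyamine and 100% = untreated DMSO cell wells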). The note with it: CellTiter-Glo, 60 h, at 10 µM, stronger effect = lower value.
[16] abbreviates: H69AR cells + 2 uM doxorubicin, measured here: viability with 2 uM doxorubicin, stronger effect = lower value.
The mark [17] stands for this setting: H69AR cells, compound alone cytotoxicity.

Molecules are shown by their SMILES. Records with an inconclusive call do not appear. Activity calls are given as the source filed them.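 How the source made its calls, unless noted: active means RAM network inhibition above 8.4% in each of two replicates, 3 SD over the compound average; inconclusive means above 8.4% inhibition in only one replicate; inactive means 8.4% inhibition or less in each replicate.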

Sequence of Receptor tyrosine-protein kinase erbB-2 (Homo sapiens) (P04626 whole entry, looked up): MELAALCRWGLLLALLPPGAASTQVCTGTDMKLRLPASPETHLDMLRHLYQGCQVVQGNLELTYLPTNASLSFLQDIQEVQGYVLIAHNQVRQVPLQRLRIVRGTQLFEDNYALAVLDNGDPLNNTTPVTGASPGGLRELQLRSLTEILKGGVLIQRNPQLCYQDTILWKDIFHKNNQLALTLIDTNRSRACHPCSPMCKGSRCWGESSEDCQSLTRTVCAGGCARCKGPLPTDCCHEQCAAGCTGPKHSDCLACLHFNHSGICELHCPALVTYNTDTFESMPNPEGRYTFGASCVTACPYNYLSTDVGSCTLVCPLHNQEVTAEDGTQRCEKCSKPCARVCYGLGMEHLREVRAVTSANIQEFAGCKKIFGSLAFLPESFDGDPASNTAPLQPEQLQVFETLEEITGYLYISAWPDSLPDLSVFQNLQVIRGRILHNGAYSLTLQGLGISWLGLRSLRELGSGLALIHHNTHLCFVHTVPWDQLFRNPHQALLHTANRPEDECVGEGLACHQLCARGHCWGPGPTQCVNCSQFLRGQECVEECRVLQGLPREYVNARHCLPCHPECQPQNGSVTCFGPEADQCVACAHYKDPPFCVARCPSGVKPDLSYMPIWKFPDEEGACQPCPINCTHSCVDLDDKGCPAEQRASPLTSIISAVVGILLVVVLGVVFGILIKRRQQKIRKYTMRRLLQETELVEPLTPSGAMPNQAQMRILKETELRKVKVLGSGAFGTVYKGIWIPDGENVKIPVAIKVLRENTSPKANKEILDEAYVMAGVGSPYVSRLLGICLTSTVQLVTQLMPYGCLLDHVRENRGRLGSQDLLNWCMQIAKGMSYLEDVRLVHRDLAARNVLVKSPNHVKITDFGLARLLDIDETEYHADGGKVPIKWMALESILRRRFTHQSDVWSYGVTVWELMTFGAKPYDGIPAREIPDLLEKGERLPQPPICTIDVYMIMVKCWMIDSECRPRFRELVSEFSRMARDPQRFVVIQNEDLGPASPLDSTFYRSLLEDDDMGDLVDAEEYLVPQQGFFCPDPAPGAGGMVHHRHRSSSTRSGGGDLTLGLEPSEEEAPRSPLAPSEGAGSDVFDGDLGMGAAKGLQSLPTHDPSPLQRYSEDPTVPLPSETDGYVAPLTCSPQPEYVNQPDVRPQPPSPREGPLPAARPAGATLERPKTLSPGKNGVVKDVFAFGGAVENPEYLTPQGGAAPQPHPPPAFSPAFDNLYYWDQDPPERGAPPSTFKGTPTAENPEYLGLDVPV

`Clc1ss/c(=N\c2ccccn2)c1Cl`: the viability is 100% in assay [1]; 100% (inactive) in assay [3]; 77.8% (inactive) in assay [4]; 76.6% (inactive) in [5]; 72.3% in assay [6] (setting [16]); 76.6% in assay [6] (setting [17]). The viability in assay [12] was 96.8% (inactive). In [2], the Her2 level was 77% (inactive). In addition, the differential viability (reversal) in [6] (H69AR cells + 2 uM doxorubicin) was 4.38% (inactive). Moreover, the inhibition in assay [7] is -9.18% (inactive); in assay [8] it was 2.06% (inactive); in [13], 1.77% (inactive). The growth inhibition was 3.12% (inactive) in assay [9] and 19.3% (inactive) in [10]. In addition, the viability increase in assay [11] is -5.42% (inactive). Moreover, in assay [14], the RAM network inhibition is 3.89% (inactive).
Regarding `O=c1[nH]c2ccc(Br)cc2c(-c2ccccc2)c1N1CCOCC1`, the viability in assay [1] is 91%; in assay [3] it was 91% (inactive); in [4], 60.1% (inactive); in [5], 75.7% (inactive); in assay [15], 92.7% (inactive); in assay [12], 75.2% (inactive). The Her2 level in [2] is 111% (inactive). For the same compound, the inhibition in [7] was 0% (inactive); in assay [8] it was 2% (inactive); in assay [13] it was 1.29% (inactive). Moreover, the growth inhibition in [9] was -12.5% (inactive); in assay [10], -15.8% (inactive). Also, the viability increase in assay [11] is -3.63% (inactive). Besides, the RAM network inhibition in assay [14] is 0% (inactive).
Take `COc1ccc(Nc2ncnc3c2cnn3-c2ccccc2)cc1OC`: the viability was 82.5% in [1]; 82.5% (inactive) in assay [3]; 59.4% (inactive) in [4]; 73.7% in [6] (setting [16]); 42.7% in assay [6] (setting [17]); 107% (inactive) in assay [15]. Moreover, in [12], the viability was 97.7% (inactive). For the same compound, the Her2 level in assay [2] is 91% (inactive). Moreover, the differential viability (reversal) in assay [6] (H69AR cells + 2 uM doxorubicin) is -31% (inactive). Also, the inhibition is 0.27% (inactive) in assay [7], -9.33% (inactive) in [8] and 0.635% (inactive) in assay [13]. For the same compound, the growth inhibition in assay [9] was -4.18% (inactive); in assay [10] it was -24.4% (inactive). Besides, the viability increase in assay [11] was -0.97% (inactive). In addition, the RAM network inhibition in [14] is 5.61% (inactive).
For `COc1ccc(-c2nnc3sc(C(C)N4C(=O)c5ccccc5C4=O)nn23)cc1` (configuration not stated), the viability was 84% in [1]; 84% (inactive) in assay [3]; 96.8% (inactive) in assay [4]; 90.9% (inactive) in assay [5]; 101% in assay [6] (setting [16]); 90.9% in [6] (setting [17]). Besides, the viability in assay [15] was 101% (inactive); in assay [12] it was 96.5% (inactive). Also, the Her2 level in [2] was 111% (inactive). In addition, the differential viability (reversal) in [6] (H69AR cells + 2 uM doxorubicin) was -9.99% (inactive). For the same compound, the inhibition in assay [7] was 2.13% (inactive); in [8], -2.67% (inactive); in assay [13] it was 1.46% (inactive). Moreover, the growth inhibition in [10] was 53.1% (active). The viability increase in assay [11] was -2.35% (inactive). Besides, in assay [14], the RAM network inhibition was -1.51% (inactive).
`Oc1cccc(C=NCc2ccccc2)c1O`: the viability is 78% in assay [1]; 78% (inactive) in assay [3]; 67.3% (inactive) in assay [4]; 77% in assay [6] (setting [16]); 51% in [6] (setting [17]); 71% (inactive) in assay [15]. Also, the viability in assay [12] is 72.2% (inactive). Also, the Her2 level in assay [2] was 82.5% (inactive). Besides, in assay [6] (H69AR cells + 2 uM doxorubicin), the differential viability (reversal) is -26% (inactive). In addition, the results for the inhibition in assay [7], in assay [8] and in assay [13] were -0.39% (inactive), -0.5% (inactive) and -0.21% (inactive), respectively. Further, the results for the growth inhibition in assay [9] and in assay [10] were 83.7% (active) and 97.5% (active), respectively. For the same compound, the viability increase in assay [11] was -3.97% (inactive). Moreover, the RAM network inhibition in [14] is -1.18% (inactive).
In the case of `Cc1noc(/C=C/N(C)C)c1S(=O)(=O)N1CCCC(C(=O)N2CCCCC2)C1` (configuration not stated), the viability in assay [1] is 84%; in assay [3] it was 84% (inactive); in [4] it was 95.9% (inactive); in assay [5], 97.3% (inactive); in assay [6] (setting [16]) it was 101%; in assay [6] (setting [17]), 97.3%. Also, the viability was 87.4% (inactive) in assay [15] and 85.2% (inactive) in assay [12]. Also, the Her2 level in [2] was 97% (inactive). Besides, the differential viability (reversal) in assay [6] (H69AR cells + 2 uM doxorubicin) is -3.44% (inactive). For the same compound, the figures for the inhibition in [7], in assay [8] and in [13] were 1.07% (inactive), -7.21% (inactive) and 1.34% (inactive), respectively. Moreover, the growth inhibition in assay [9] is 4.08% (inactive); in assay [10], 5.73% (inactive). Besides, the RAM network inhibition in [14] was 5.03% (inactive).
As for `CCn1c2ccccc2c2cc(Nc3cc(C)nc4ncnn34)ccc21`, the viability was 93% in assay [1]; 93% (inactive) in assay [3]; 18.1% (active) in assay [4]; 29.4% (active) in assay [5]; 57.4% in [6] (setting [16]); 29.4% in assay [6] (setting [17]). Also, the viability in [12] was 12.2% (active). Also, in [2], the Her2 level is 49% (active). In addition, the differential viability (reversal) in [6] (H69AR cells + 2 uM doxorubicin) was -28% (inactive). Besides, the inhibition is -1.6% (inactive) in assay [7], 0% (inactive) in assay [8] and -0.255% (inactive) in assay [13]. The growth inhibition in assay [10] was 72.4% (active). For the same compound, in assay [11], the viability increase was -7.76% (inactive). Moreover, the RAM network inhibition in assay [14] is -1.23% (inactive).
`CNC(=O)c1ccsc1NC(=O)CN1C(=O)CCC1=O`: the viability was 90% in [1]; 90% (inactive) in [3]; 96.8% (inactive) in assay [4]; 80.5% in [6] (setting [16]); 58% in [6] (setting [17]); 104% (inactive) in [15]. In [12], the viability was 98.9% (inactive). Also, the Her2 level in assay [2] was 94% (inactive). Besides, the differential viability (reversal) in assay [6] (H69AR cells + 2 uM doxorubicin) is -22.5% (inactive). The values for the inhibition in assay [7], in assay [8] and in assay [13] were -3.47% (inactive), -0.67% (inactive) and 1.65% (inactive), respectively. The values for the growth inhibition in assay [9] and in assay [10] were -11.5% (inactive) and 0.46% (inactive), respectively. Moreover, in assay [11], the viability increase is -6.24% (inactive). For the same compound, the RAM network inhibition in assay [14] is 1.73% (inactive).
Turning to `O=C(NC1(C(=O)NC2CCCCC2)CCCCC1)c1ccc2c(c1)OCO2`, the viability in assay [1] was 96.5%; in [3], 96.5% (inactive); in assay [4], 105% (inactive); in assay [5], 104% (inactive); in [6] (setting [16]), 99.2%; in assay [6] (setting [17]) it was 104%. The viability in assay [12] was 87% (inactive). The Her2 level in assay [2] was 92.5% (inactive). Further, the differential viability (reversal) in assay [6] (H69AR cells + 2 uM doxorubicin) is 4.42% (inactive). The inhibition in [7] was -4.66% (inactive); in assay [8], -1.27% (inactive); in assay [13], 1% (inactive). The values for the growth inhibition in assay [9] and in assay [10] were -0.75% (inactive) and 10.5% (inactive), respectively. Besides, the viability increase in assay [11] is 0.41% (inactive). Also, the RAM network inhibition in [14] was 5.37% (inactive).
As to `CCn1c(NC(=O)c2cccc(Cn3cc(Cl)cn3)c2)nc2ccccc21`, the viability in [1] is 93.5%; in assay [3], 93.5% (inactive); in [4], 69% (inactive); in [6] (setting [16]) it was 65.1%; in assay [6] (setting [17]), 56.5%; in assay [15] it was 40.3% (inactive). For the same compound, the viability in assay [12] was 40.1% (inactive). Besides, the Her2 level in assay [2] is 75% (inactive). Moreover, the differential viability (reversal) in assay [6] (H69AR cells + 2 uM doxorubicin) is -8.54% (inactive). In addition, the inhibition in assay [7] is -0.53% (inactive); in assay [8] it was 0.16% (inactive); in [13], 0.95% (inactive). Also, the values for the growth inhibition in assay [9] and in assay [10] were -10.1% (inactive) and 7.82% (inactive), respectively. Moreover, the viability increase in assay [11] was -0.12% (inactive). Further, in assay [14], the RAM network inhibition was 4.07% (inactive).
